# Test results published in the supplement of paper PMC7411640.
# System: MDA-MB-468
# Experiment: phospho-S6 immunofluorescence (DAPI-normalised), per-plate z-score; higher = higher phospho-S6 signal (less pathway suppression)
# Details: 24 h
# Description: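 GPCR-targeted compound library (MedChemExpress HY-L006) tested on MDA-MB-468 PTEN-null TNBC cells in 384-well plates at 0.1, 1 or 10 uM, combined with vehicle, GDC0941 450 nM or lapatinib 1 uM, for 24 h. Phospho-S6 (S240/244) immunofluorescence normalised to DAPI and expressed as a per-plate z-score; values are the mean of biological triplicates.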
compound,measurement,setting,value
C[C@@](N)(C(=O)O)c1ccc(C(=O)O)cc1 (compound 10 µM),phospho-S6 immunofluorescence (z-score),co-treatment: GDC0941 450 nM,0.93
same,phospho-S6 immunofluorescence (z-score),co-treatment: lapatinib 1 uM,1
same,phospho-S6 immunofluorescence (z-score),co-treatment: vehicle,0.17
CCCCOc1ccc(C(=O)Nc2ccc(F)cc2F)cc1 (compound 10 µM),phospho-S6 immunofluorescence (z-score),co-treatment: GDC0941 450 nM,-0.51
same,phospho-S6 immunofluorescence (z-score),co-treatment: lapatinib 1 uM,-1.06
same,phospho-S6 immunofluorescence (z-score),co-treatment: vehicle,0.89
CNCC(O)c1ccc(O)c(O)c1 [L-Epinephrine] (compound 10 µM),phospho-S6 immunofluorescence (z-score),co-treatment: GDC0941 450 nM,0.44
same,phospho-S6 immunofluorescence (z-score),co-treatment: lapatinib 1 uM,2.36
same,phospho-S6 immunofluorescence (z-score),co-treatment: vehicle,-0.3
COc1cc2c(NC3CCN(C(C)C)CC3)nc(N3CCC(F)(F)CC3)nc2cc1OCCCN1CCCC1 (compound 10 µM),phospho-S6 immunofluorescence (z-score),co-treatment: GDC0941 450 nM,1.81
same,phospho-S6 immunofluorescence (z-score),co-treatment: lapatinib 1 uM,3.34
same,phospho-S6 immunofluorescence (z-score),co-treatment: vehicle,1.97
CCCCC(=O)N(Cc1ccc(-c2ccccc2-c2nnn[nH]2)cc1)[C@H](C(=O)O)C(C)C [Valsartan] (compound 10 µM),phospho-S6 immunofluorescence (z-score),co-treatment: GDC0941 450 nM,0.04
same,phospho-S6 immunofluorescence (z-score),co-treatment: lapatinib 1 uM,0.5
same,phospho-S6 immunofluorescence (z-score),co-treatment: vehicle,0.13
CN1Cc2c(N)cccc2C(c2ccccc2)C1 (stereo not drawn) [Nomifensine (maleate)] (compound 10 µM),phospho-S6 immunofluorescence (z-score),co-treatment: GDC0941 450 nM,-0.09
same,phospho-S6 immunofluorescence (z-score),co-treatment: lapatinib 1 uM,-0.69
same,phospho-S6 immunofluorescence (z-score),co-treatment: vehicle,-0.17
CCNC(=O)[C@@H]1CCCN1C(=O)[C@H](CCCNC(=N)N)NC(=O)[C@H](CC(C)C)NC(=O)[C@@H](COC(C)(C)C)NC(=O)[C@H](Cc1ccc(O)cc1)NC(=O)[C@H](CO)NC(=O)[C@H](Cc1c[nH]c2ccccc12)NC(=O)[C@H](Cc1cnc[nH]1)NC(=O)[C@@H]1CCC(=O)N1 [Buserelin (Acetate)] (compound 10 µM),phospho-S6 immunofluorescence (z-score),co-treatment: GDC0941 450 nM,0.78
same,phospho-S6 immunofluorescence (z-score),co-treatment: lapatinib 1 uM,0.63
same,phospho-S6 immunofluorescence (z-score),co-treatment: vehicle,0.53
OCC1OC(n2cnc3c(NC4CCCCC4)ncnc32)C(O)C1O (stereo not drawn) [N6-Cyclohexyladenosine] (compound 10 µM),phospho-S6 immunofluorescence (z-score),co-treatment: GDC0941 450 nM,-0.37
same,phospho-S6 immunofluorescence (z-score),co-treatment: lapatinib 1 uM,1.37
same,phospho-S6 immunofluorescence (z-score),co-treatment: vehicle,0.6
C=CCN1CCc2nc(N)sc2CC1 (compound 10 µM),phospho-S6 immunofluorescence (z-score),co-treatment: GDC0941 450 nM,0.68
same,phospho-S6 immunofluorescence (z-score),co-treatment: lapatinib 1 uM,0.22
same,phospho-S6 immunofluorescence (z-score),co-treatment: vehicle,0.33
Cc1ccc(S(=O)(=O)N2CCCC2c2ccc(F)cc2)cc1 (stereo not drawn) (compound 10 µM),phospho-S6 immunofluorescence (z-score),co-treatment: GDC0941 450 nM,-2.47
same,phospho-S6 immunofluorescence (z-score),co-treatment: lapatinib 1 uM,0.46
same,phospho-S6 immunofluorescence (z-score),co-treatment: vehicle,-1.81
Cc1cc2c(cc1Cl)N(C(=O)Nc1ccc(Oc3cccnc3C)nc1)CC2 (compound 10 µM),phospho-S6 immunofluorescence (z-score),co-treatment: GDC0941 450 nM,-3.98
same,phospho-S6 immunofluorescence (z-score),co-treatment: lapatinib 1 uM,-5.09
same,phospho-S6 immunofluorescence (z-score),co-treatment: vehicle,-1.44
COc1cc(NC(=O)CCN2CCC(OC(=O)Nc3ccccc3-c3ccccc3)CC2)c(Cl)cc1CNC[C@H](O)c1ccc(O)c2[nH]c(=O)ccc12 [Batefenterol] (compound 10 µM),phospho-S6 immunofluorescence (z-score),co-treatment: GDC0941 450 nM,-3.26
same,phospho-S6 immunofluorescence (z-score),co-treatment: lapatinib 1 uM,-4.13
same,phospho-S6 immunofluorescence (z-score),co-treatment: vehicle,0.38
CN(C)CCOC(c1ccccc1)c1ccccc1.Cn1c(=O)c2[nH]c(Cl)nc2n(C)c1=O [Dimenhydrinate] (compound 10 µM),phospho-S6 immunofluorescence (z-score),co-treatment: GDC0941 450 nM,-1.22
same,phospho-S6 immunofluorescence (z-score),co-treatment: lapatinib 1 uM,0.01
same,phospho-S6 immunofluorescence (z-score),co-treatment: vehicle,-0.02
C=C[C@@]1(C)CC(=O)[C@]2(O)[C@@]3(C)[C@@H](O)CCC(C)(C)[C@@H]3[C@H](O)[C@H](OC(C)=O)[C@@]2(C)O1 [Forskolin] (compound 10 µM),phospho-S6 immunofluorescence (z-score),co-treatment: GDC0941 450 nM,1.82
same,phospho-S6 immunofluorescence (z-score),co-treatment: lapatinib 1 uM,2.65
same,phospho-S6 immunofluorescence (z-score),co-treatment: vehicle,0.23
CCCCC(=O)N(Cc1ccc(-c2ccccc2-c2nnn[nH]2)cc1)[C@H](C(=O)O)C(C)C.CCOC(=O)[C@H](C)C[C@@H](Cc1ccc(-c2ccccc2)cc1)NC(=O)CCC(=O)O (compound 10 µM),phospho-S6 immunofluorescence (z-score),co-treatment: GDC0941 450 nM,0.23
same,phospho-S6 immunofluorescence (z-score),co-treatment: lapatinib 1 uM,0.37
same,phospho-S6 immunofluorescence (z-score),co-treatment: vehicle,0.21
Clc1cccc(COc2cncc(N3CCNCC3)n2)c1 (compound 10 µM),phospho-S6 immunofluorescence (z-score),co-treatment: GDC0941 450 nM,-1.03
same,phospho-S6 immunofluorescence (z-score),co-treatment: lapatinib 1 uM,-4.09
same,phospho-S6 immunofluorescence (z-score),co-treatment: vehicle,0.21
Clc1ccc2c(c1)CCc1cccnc1C2=C1CCNCC1 [Desloratadine] (compound 10 µM),phospho-S6 immunofluorescence (z-score),co-treatment: GDC0941 450 nM,-0.48
same,phospho-S6 immunofluorescence (z-score),co-treatment: lapatinib 1 uM,-1.96
same,phospho-S6 immunofluorescence (z-score),co-treatment: vehicle,0.51
CC(=O)OCC(=O)[C@@]12N=C(C)O[C@@H]1C[C@H]1[C@@H]3CCC4=CC(=O)C=C[C@]4(C)[C@H]3[C@@H](O)C[C@@]12C [Deflazacort] (compound 10 µM),phospho-S6 immunofluorescence (z-score),co-treatment: GDC0941 450 nM,-0.99
same,phospho-S6 immunofluorescence (z-score),co-treatment: lapatinib 1 uM,-0.57
same,phospho-S6 immunofluorescence (z-score),co-treatment: vehicle,-0.08
CCc1nc2c(C)nc(C)cc2n1-c1ccc(CCNC(=O)NS(=O)(=O)c2ccc(C)cc2)cc1 [Grapiprant] (compound 10 µM),phospho-S6 immunofluorescence (z-score),co-treatment: GDC0941 450 nM,-0.05
same,phospho-S6 immunofluorescence (z-score),co-treatment: lapatinib 1 uM,-0.15
same,phospho-S6 immunofluorescence (z-score),co-treatment: vehicle,-0.51
COc1cc(/C=C/C(=O)NCCn2c(C(F)(F)F)cc3ccccc32)cc(OC)c1OC (compound 10 µM),phospho-S6 immunofluorescence (z-score),co-treatment: GDC0941 450 nM,-3.69
same,phospho-S6 immunofluorescence (z-score),co-treatment: lapatinib 1 uM,-6.85
same,phospho-S6 immunofluorescence (z-score),co-treatment: vehicle,-8.39
Nc1ccc(/C=C/c2cccc(C(=O)O)n2)cc1 (compound 10 µM),phospho-S6 immunofluorescence (z-score),co-treatment: GDC0941 450 nM,0.9
same,phospho-S6 immunofluorescence (z-score),co-treatment: lapatinib 1 uM,0.88
same,phospho-S6 immunofluorescence (z-score),co-treatment: vehicle,1.07
CCOc1nc2cccc(C(=O)OC(C)OC(=O)OC3CCCCC3)c2n1Cc1ccc(-c2ccccc2-c2nn[nH]n2)cc1 (stereo not drawn) [Candesartan (Cilexetil)] (compound 10 µM),phospho-S6 immunofluorescence (z-score),co-treatment: GDC0941 450 nM,-1.58
same,phospho-S6 immunofluorescence (z-score),co-treatment: lapatinib 1 uM,0.17
same,phospho-S6 immunofluorescence (z-score),co-treatment: vehicle,-1.08
CCC(N)(C(=O)O)c1ccc(C(=O)O)cc1 (stereo not drawn) (compound 10 µM),phospho-S6 immunofluorescence (z-score),co-treatment: GDC0941 450 nM,0.66
same,phospho-S6 immunofluorescence (z-score),co-treatment: lapatinib 1 uM,0.12
same,phospho-S6 immunofluorescence (z-score),co-treatment: vehicle,-0.54
Cn1c(=O)c2c(ncn2CC(O)CO)n(C)c1=O (stereo not drawn) [Diphylline] (compound 10 µM),phospho-S6 immunofluorescence (z-score),co-treatment: GDC0941 450 nM,-0.54
same,phospho-S6 immunofluorescence (z-score),co-treatment: lapatinib 1 uM,-0.14
same,phospho-S6 immunofluorescence (z-score),co-treatment: vehicle,-0.15
CCCc1nc2c(C)cc(-c3nc4ccccc4n3C)cc2n1Cc1ccc(-c2ccccc2C(=O)O)cc1 [Telmisartan] (compound 10 µM),phospho-S6 immunofluorescence (z-score),co-treatment: GDC0941 450 nM,0.54
same,phospho-S6 immunofluorescence (z-score),co-treatment: lapatinib 1 uM,1.6
same,phospho-S6 immunofluorescence (z-score),co-treatment: vehicle,0.35
CCN(CC)Cc1ccc(C(=O)N(CCc2ccccc2OC)[C@@H]2CCNC2)cc1 (compound 10 µM),phospho-S6 immunofluorescence (z-score),co-treatment: GDC0941 450 nM,0.19
same,phospho-S6 immunofluorescence (z-score),co-treatment: lapatinib 1 uM,0.1
same,phospho-S6 immunofluorescence (z-score),co-treatment: vehicle,0.12
